Several values for one entry are separate records, joined by “and”; a condition that tells them apart may be missing. Equal entries are not always repeated. Records with an inconclusive call do not appear. Activity calls are given as the source filed them. Unless noted, calls follow the shape of the dose curve; as a rule, active = well fitted curve in the direction sought with a large enough effect in the repeat runs; inconclusive = weak or mixed curves; inactive = no such curve, though single readings can be large; an effect the other way counts as inactive or inconclusive.
Legend:
[1] = qHTS assay for small molecules that induce genotoxicity in human embryonic kidney cells expressing luciferase-tagged ATAD5 (AID 651632); also: nearly all actives have a fitted effect of over 15% in size
Summary of the method: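 ATAD5-luc HEK293T, 2,000 cells/well; cpd or DMSO pin-transferred; 16 hr, 37C/5% CO2; Amplite 30 min RT; luminescence.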

[2] = qHTS assay for small molecule agonists of the p53 signaling pathway - cell viability (AID 651633; calls by dose curve; also: nearly all actives have a fitted effect of over 30% in size; also: potency is read from the fitted curve at half-maximal effect)
Summary of the method: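 Viability counter-read: CellTiter-Glo luminescence (30 min, room temperature) in the same p53RE-bla plates. These plates had been exposed to compounds for 16 h at 37 C.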

[3] = qHTS assay for small molecules that induce genotoxicity in human embryonic kidney cells expressing luciferase-tagged ATAD5 - cell viability (AID 651634; calls by dose curve; also: nearly all actives have a fitted effect of over 25% in size; also: potency is read from the fitted curve at half-maximal effect)
Summary of the method: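 Fluorescence from CellTiter-Fluor, reporting protease activity within live cells, served as the viability read-out. HEK293T cells carrying luciferase-tagged ATAD5 had been treated with compound for 15.5 hr at 37C.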

[4] = qHTS assay for small molecule disruptors of the mitochondrial membrane potential - cell viability (AID 720634; calls by dose curve; also: nearly all actives have a fitted effect of over 20% in size; also: potency is read from the fitted curve at half-maximal effect)
Summary of the method: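 Cells: HepG2, 2,000/well, attached overnight. Compound 1 hr, 37 C/5% CO2. +m-MPI dye, +CellTiter-Glo 30 min RT. Readout: luminescence (ATP).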

[5] = qHTS assay for small molecule disruptors of the mitochondrial membrane potential (AID 720635); also: potency is read from the fitted curve at half-maximal effect
Summary of the method: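 Mitochondrial membrane potential tracked with Mito-MPS dye, red aggregates (ex 540/em 590 nm) against green monomers (ex 490/em 535 nm). Compound treatment 1 hr at 37C, dye 30 min in HepG2.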

[6] = qHTS assay to test for compound auto fluorescence at 590 nm (red) in HepG2 cells (AID 720674)
Summary of the method: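 We screened compounds on adherent HepG2 cells, incubating them for an hour at 37 C in 5% CO2 before reading emission at 590 nm under 540 nm excitation; values reflect equivalence to Rose Bengal sodium fluorescence.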

[7] = qHTS assay to test for compound auto fluorescence at 535 nm (green) in HepG2 cells (AID 720675)
[8] = qHTS assay to test for compound auto fluorescence at 460 nm (blue) in HEK293 cells (AID 720678)
Summary of the method: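 Triamterene serves as the blue fluorophore standard. Compound signal at 405/460 nm is read in HEK293 wells (2,000 cells, 10% dialyzed FBS) after overnight treatment at 37C.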

[9] = qHTS assay to test for compound auto fluorescence at 590 nm (red) in HEK293 cells (AID 720679)
Summary of the method: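 We plated HEK293 cells in 10% dialyzed FBS medium, let them adhere for 4-5 hr, then added 23 nL compound. Overnight at 37C and 5% CO2 preceded fluorescence measurement at 540/590nm.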

[10] = qHTS assay for small molecule agonists of the p53 signaling pathway (AID 651631; calls by dose curve; also: nearly all actives have a fitted effect of over 15% in size; also: potency is read from the fitted curve at half-maximal effect)
Summary of the method: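 p53RE-bla HCT-116 cells; compounds 16 h, 37 °C; LiveBLAzer B/G FRET substrate 2 h RT; fluorescence intensity read-out, qHTS format.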
% is scaled to controls: 0 for no effect and ±100 for the full control effect.

Clc1ccc(COC(Cn2ccnc2)c2ccc(Cl)cc2Cl)cc1 (configuration not stated)
active: Potency [2] 29.8 µM and 27.2 µM | Potency [3] 26.6 µM | Potency [4] 26.6 µM | Potency [5] 18.8 µM and 45.3 µM and 54.3 µM
inactive: Potency [1] | outcome [6] | outcome [7] | Potency [8] | outcome [9]

O=c1oc2ccccc2c(O)c1Cc1c(O)c2ccccc2oc1=O
inactive: Potency [1] | Potency [3] | fluorescence, relative to Rose Bengal [6] -0.349% [at 18.6 µM] | fluorescence, % of fluorescein control [7] 0.0236% [at 18.6 µM] | fluorescence, % of triamterene [8] 0.108% [at 18.6 µM] | fluorescence, % of fluorescent control [9] -0.0848% [at 18.6 µM]
active: Potency [10] 0.639 µM | Potency [2] 0.507 µM

c1ccc2c(c1)[nH]c1cnccc12
inactive: Potency [1] | Potency [2] | Potency [3] | Potency [4] | Potency [5] | outcome [6] | outcome [7] | Potency [8] | outcome [9]

Cc1cc(C(F)(C(F)(F)F)C(F)(F)F)ccc1NC(=O)c1cccc(I)c1C(=O)NC(C)(C)CS(C)(=O)=O
inactive: Potency [1] | Potency [2] | Potency [3] | Potency [4] | outcome [6] | outcome [7] | Potency [8] | outcome [9]
active: Potency [5] 17.3 µM

Clc1ccc(-c2ccc(Cl)c(Cl)c2Cl)c(Cl)c1Cl
inactive: Potency [3] | outcome [6] | outcome [7] | Potency [8] | outcome [9]
active: Potency [10] 58.2 µM | Potency [2] 65.3 µM

CC(C)OS(C)(=O)=O
inactive: Potency [10] | Potency [2] | Potency [3] | Potency [4] | outcome [7] | Potency [8] | outcome [9]

C[C@]12CC[C@@H]3c4ccc(OC(=O)N(CCCl)CCCl)cc4CC[C@H]3[C@@H]1CC[C@@H]2O
active: Potency [10] 21.1 µM
inactive: Potency [2] | Potency [3] | Potency [4] | Potency [5] | outcome [7] | Potency [8] | outcome [9]

O=C(NC(=O)c1c(F)cccc1F)Nc1cc(Cl)c(OC(F)(F)C(F)F)c(Cl)c1
inactive: Potency [1] | Potency [2] | Potency [3] | Potency [4] | outcome [6] | outcome [7] | Potency [8] | outcome [9]
active: Potency [5] 19.3 µM

c1ccc(Nc2ccc3ccccc3c2)cc1
active: Potency [4] 17.1 µM | Potency [5] 8.58 µM and 13.7 µM
inactive: Potency [1] | Potency [2] | Potency [3] | outcome [6] | outcome [7] | Potency [8] | outcome [9]

O=C(O)COc1nc(Cl)c(Cl)cc1Cl
inactive: Potency [1] | Potency [2] | Potency [3] | Potency [4] | outcome [6] | outcome [7] | Potency [8] | outcome [9]
active: Potency [5] 19.8 µM

[Cl][Sb]([Cl])[Cl]
inactive: Potency [2] | Potency [4] | outcome [6] | outcome [7] | Potency [8] | outcome [9]
active: Potency [10] 34.4 µM

CCC(C)(C)C(=O)OC1=C(c2ccc(Cl)cc2Cl)C(=O)OC12CCCCC2
inactive: Potency [3] | outcome [6] | outcome [7] | Potency [8] | outcome [9]
active: Potency [10] 7.7 µM | Potency [2] 61.1 µM | Potency [5] 9.69 µM

CC[C@H](C)[C@H]1O[C@]2(C=C[C@@H]1C)C[C@@H]1C[C@@H](C/C=C(\C)[C@@H](O[C@H]3C[C@H](OC)[C@@H](O[C@H]4C[C@H](OC)[C@@H](O)[C@H](C)O4)[C@H](C)O3)[C@@H](C)/C=C/C=C3\CO[C@@H]4[C@H](O)C(C)=C[C@@H](C(=O)O1)[C@]34O)O2
inactive: Potency [1] | Potency [4] | outcome [7] | Potency [8] | outcome [9]
active: Potency [2] 14.4 µM | Potency [5] 28.7 µM

CC(C)(O)c1cnn2c(-c3ccc(F)c(-c4c(F)cccc4C#N)c3)cnc2n1
inactive: Potency [1] | Potency [2] | Potency [3] | outcome [7] | Potency [8] | outcome [9]
active: Potency [5] 19.3 µM

C[C@@H]1O[C@@H](O[C@H]2C[C@@H](O)[C@]3(CO)[C@H]4[C@H](O)C[C@]5(C)[C@@H](C6=CC(=O)OC6)CC[C@]5(O)[C@@H]4CC[C@]3(O)C2)[C@H](O)[C@H](O)[C@H]1O
active: Potency [2] 33.5 nM and 53.1 nM and 20.6 nM | Potency [3] 59.6 nM and 37.6 nM and 32.6 nM
inactive: Potency [1] | outcome [6] | outcome [7] | Potency [8] | outcome [9]

CC(C)Oc1cccc(NC(=O)c2ccccc2C(F)(F)F)c1
active: Potency [4] 30.6 µM | Potency [5] 17.2 µM
inactive: Potency [1] | Potency [2] | Potency [3] | outcome [6] | outcome [7] | Potency [8] | outcome [9]

OC(c1ccc(Cl)cc1)(c1ccc(Cl)cc1)C(Cl)(Cl)Cl
active: Potency [2] 61.1 µM | Potency [5] 6.11 µM
inactive: Potency [1] | outcome [6] | outcome [7] | Potency [8] | outcome [9]

O=[N+]([O-])c1cc([N+](=O)[O-])c2ccccc2c1
inactive: Potency [1] | Potency [2] | Potency [3] | outcome [7] | Potency [8] | outcome [9]
active: Potency [5] 10.9 µM

COc1ccc(N)cc1N
inactive: Potency [1] | outcome [6] | outcome [7] | Potency [8] | outcome [9]
active: Potency [2] 22.4 µM and 33 µM | Potency [4] 63.1 µM and 29.4 µM | Potency [5] 1.78 µM and 4.15 µM

Clc1ccc(CO/N=C(\Cn2ccnc2)c2ccc(Cl)cc2Cl)c(Cl)c1
inactive: Potency [1] | Potency [4] | outcome [6] | outcome [7] | Potency [8] | outcome [9]
active: Potency [2] 26.6 µM

CC(=O)c1cc(C(C)(C)C)cc2c1CCC2(C)C
active: Potency [2] 54.5 µM | Potency [5] 30.6 µM
inactive: Potency [1] | Potency [3] | outcome [6] | outcome [7] | Potency [8] | outcome [9]

CC(C)(C)C(O)/C(=C\c1ccc(Cl)cc1Cl)n1cncn1 (configuration not stated)
active: Potency [5] 10.4 µM
inactive: Potency [1] | Potency [2] | outcome [6] | outcome [7] | Potency [8] | outcome [9]

COP(=O)(OC)SCn1c(=O)oc2cc(Cl)cnc21
inactive: Potency [1] | Potency [2] | Potency [3] | Potency [4] | outcome [6] | outcome [7] | Potency [8] | outcome [9]

Cc1cc(SCc2sc(-c3ccc(C(F)(F)F)c(F)c3)nc2C)ccc1OCC(=O)O
inactive: Potency [1] | outcome [6] | outcome [7] | Potency [8] | outcome [9]
active: Potency [2] 48.6 µM
